Results from PMC12670160, “A drug-repurposing screen of FDA- and EMA-approved drugs identifies two NF-κB inhibitors active against eumycetoma” (Journal of Antimicrobial Chemotherapy, 2025).
Counter-ions that a name gives are not always drawn. Like-named read-outs stand apart in the source and are kept apart here. Among all 5,300 compounds or so, about 130 (2.5%) showed an effect of 50% or more. Only a selection was taken, and strong results are over-represented in it overall.

Test system: M. mycetomatis strain mm55
Settings: primary screen, metabolic activity vs growth control, 96 h, 2 µM, inhibitor

Compound | % viability | % viability (Madurella mycetomatis metabolic activity at 2µM (%))
CCn1c(-c2nonc2N)nc2cnc(Oc3cccc(NC(=O)c4ccc(OCCN5CCOCC5)cc4)c3)cc21 [ONC0002474, gsk269962] | 46.2% | –
CC(C)(C)c1cc(C=C(C#N)C#N)cc(Br)c1O [ONC0004740, ag1024] | 105.8% | –
CCCCCCOc1nsnc1C1=CCCN(C)C1.O=C(O)C(=O)O [ONC0001841, xanomeline oxalate] | 152.3% | –
CC1=NN(c2ccc(C)c(C)c2)C(=O)/C1=N/Nc1cccc(-c2cccc(C(=O)O)c2)c1O [ONC0004936, eltrombopag olamine] | 85.22% | –
CN1C(=O)N[C@H](Cc2c[nH]c3c(Cl)cccc23)C1=O [ONC0000938, necrostatin 2] | 58.02% | –
C[S+]([O-])CCCCN=C=S (stereo not drawn) [ONC0003262, sulforaphane] | 49.62% | –
Cc1ccc2c(c1CCC(=O)O)CC[C@@H](NS(=O)(=O)c1ccc(Cl)cc1)C2 [ONC0001303, terutroban] | 45.19% | –
COc1cc(N)c(Cl)cc1C(=O)N[C@@H]1CCN(CCCOc2ccc(F)cc2)C[C@@H]1OC (racemic) [ONC0002671, cisapride] | 79.76% | –
CC[C@H](c1ccc(O)cc1)[C@@H](CC)c1ccc(O)cc1 [ONC0003849, hexestrol] | 49.29% | –
Nc1ccn([C@@H]2O[C@@](CO)(CCl)[C@@H](O)[C@H]2F)c(=O)n1 [ONC0000939, als8112] | 44.91% | –
C=CC1=C(C)c2cc3[nH]c(cc4nc(cc5[nH]c(cc1n2)c(C)c5CCC(=O)O)C(CCC(=O)OC)=C4C)[C@@]1(C)C3=CC=C(C(=O)OC)[C@H]1C(=O)OC [ONC0001491, verteporfin] | 55.47% | –
N[C@H](Cc1cc(I)c(Oc2ccc(O)c(I)c2)c(I)c1)C(=O)O [ONC0003830, liothyronine] | 90.31% | –
NC(Cc1ccc(O)cc1)C(=O)O (stereo not drawn) [ONC0003385, dltyrosine] | 63.01% | –
CCCCC(=O)O[C@H]1CC[C@H]2[C@@H]3CCc4cc(O)ccc4[C@H]3CC[C@]12C [ONC0000727, estradiol valerate] | 49.76% | –
CCCCCCCC/C=C/C(=O)O [ONC0003676, trans2undecenoic acid] | 70.7% | –
N=C(N)c1ccc(/C=C/c2ccc(C(=N)N)cc2O)cc1 [ONC0003463, hydroxystilbamidine] | 43.6% | –
CCCCCCCCCCCCCCCCCC(=O)OCC(O)[C@H]1OC[C@H](O)[C@H]1O (stereo partly drawn) [ONC0002989, sorbitanmonostearate] | 79.74% | –
CC[C@@H](C(=O)O)C1CC[C@H](C)C([C@@H](C)[C@H](O)[C@H](C)C(=O)[C@H](CC)C2O[C@]3(C=C[C@@H](O)[C@]4(CC[C@@](C)(C5CC[C@](O)(CC)[C@H](C)O5)O4)O3)[C@H](C)C[C@@H]2C)O1 (stereo partly drawn) [ONC0004344, salinomycin procoxacin] | 144.3% | –
Clc1ccc(C(Cn2ccnc2)OCc2c(Cl)cccc2Cl)c(Cl)c1 (stereo not drawn) [Isoconazole nitrate (Travogen), Isoconazole nitrate] | 2.362% | –

Compound | % viability | % viability (Madurella mycetomatis metabolic activity at 2µM (%))
COc1cc2c(Nc3ccc(NC(=O)c4ccccc4)cc3)ncnc2cc1OCCCN1CCOCC1 [ONC0003607, zm447439] | 145.2% | –
CC/C(=C(/CC)c1ccc(O)cc1)c1ccc(O)cc1 [ONC0003197, diethylstilbestrol] | 93.2% | –
CN(C)CC/C=C1/c2ccccc2COc2ccc(CC(=O)O)cc21 [ONC0004990, olopatadine hydrochloride opatanol] | 101% | –
Cc1cc(C(=CNc2ccc(Cl)cc2)C(=O)Nc2ccc(Cl)cc2)on1 [ONC0000028, ccmi] | 80.11% | –
COC(=O)CC1CC(c2ccc(O)cc2)=NO1 (stereo not drawn) [ONC0001839, iso1] | 78.97% | –
COc1nc(C)nc(Cl)c1N=C1NCCN1 [ONC0003528, moxonidine] | 108% | –
c1cc(Nc2cc(C3CC3)[nH]n2)nc(Nc2ccc3[nH]cnc3c2)n1 [ONC0003009, apy29] | 67.52% | –
CCCCCCCCCCCCCC[C@@H](O)[C@@H](O)[C@@H](N)CO [ONC0003465, phytosphingosine] | 45.49% | –
O=C1c2ccccc2-n2c1nc1ccccc1c2=O [ONC0003517, tryptanthrin] | 43.27% | –
Clc1ccc(CSC(Cn2ccnc2)c2ccc(Cl)cc2Cl)cc1 (stereo not drawn) [ONC0000678, sulconazole nitrate] | 120.3% | –
CCOC(=O)c1ccccc1OC(=O)CCCCCCCC(=O)Oc1ccccc1C(=O)OCC [ONC0003554, tu2100] | 98.87% | –
CSc1ccc([C@H]2CN3CCC[C@H]3c3ccccc32)cc1 [ONC0000925, mcn5652] | 74.54% | –
CN(C)C/C=C/C(=O)Nc1ccc(C(=O)Nc2cccc(Nc3ncc(Cl)c(-c4c[nH]c5ccccc45)n3)c2)cc1 [ONC0002074, thz1] | 55.81% | –
FC(F)(F)c1ccc(CNc2ccc(Cc3c[nH]c4ncccc34)cn2)cc1 [ONC0002656, plx647] | 82.24% | –
O=C(O)c1ccccn1 [ONC0003765, picolinicacid] | 105.8% | –
CCCCCCCCCCCCOCCOCCOCCOCCOCCOCCOCCOCCOCCO [ONC0002139, polidocanol] | 78.72% | –
CN1C/C=C/CCOc2cccc(c2)-c2ccnc(n2)Nc2cccc(c2)C1 [ONC0001026, sb1317] | 86.64% | –
Cc1cccc(NC(=O)N[C@@H]2N=C(c3ccccc3)c3ccccc3N(CC(=O)c3ccccc3C)C2=O)c1 [ONC0005568, ym022] | 88.21% | –
N=C(N)c1ccc(OCCCCCOc2ccc(C(=N)N)cc2)cc1 [ONC0003359, pentamidine isethionate] | 71.33% | –

Compound | % viability | % viability (Madurella mycetomatis metabolic activity at 2µM (%))
O=C(NCc1cccc(O)c1)Nc1nc(-c2ccncc2)cs1 [ONC0002554, srpin340] | – | 81.94%
N[C@H](Cc1ccccc1)C(=O)O [ONC0002457, dphenylalanine] | 101.3% | –
O=C1CCCCCCCCCCCCCCO1 [ONC0002133, oxacyclohexadecan2one] | 71.7% | –
CN(C)C/C=C/C(=O)Nc1cccc(C(=O)Nc2cccc(Nc3ncc(Cl)c(-c4c[nH]c5ccccc45)n3)c2)c1 [ONC0002061, thz2] | 66.57% | –
COc1ccccc1OCC(O)CNC(C)C (stereo not drawn) [ONC0003655, moprolol] | 69.09% | –
CCOc1cc(C(C)(C)C)ccc1C1=NC(C)(c2ccc(Cl)cc2)C(C)(c2ccc(Cl)cc2)N1C(=O)N1CCN(CCCS(C)(=O)=O)CC1 (stereo not drawn) [ONC0004446, rg7112 ro5045337] | 112.9% | –
O[C@H]([C@H](O)[C@@H]1CO1)[C@H]1CO1 [ONC0001201, val083] | 107% | –
C=C(NNC(=S)NNC(=S)Nc1ccccc1Cl)c1ccccn1 [ONC0001982, n2chlorophenyl22e212pyridinylethylidenehydrazinocarbothioylhydrazinecarbothioamide] | 78.69% | –
CN(C)[C@@H]1C(=O)C(C(N)=O)C(=O)[C@@]2(O)C(=O)C3C(=O)c4c(O)cccc4[C@@](C)(O)[C@H]3C[C@@H]12 (stereo partly drawn) [ONC0000563, tetracycline hydrochloride] | 113.1% | –
Cc1cc(CCC[C@H](CC(=O)NO)C(=O)N[C@H](C(=O)N[C@H](C)c2ccccc2)C(C)(C)C)ccc1-c1ccccc1 [ONC0002525, uk356618] | 62.33% | –
COc1cc2c(c(OC)c1OC)-c1c(cc3c(c1OC)OCO3)C[C@H](C)[C@@H](C)C2 [ONC0005204, schisandrin b] | 87.3% | –
[N-]=[N+]=N[C@]1(CO)O[C@@H](n2ccc(N)nc2=O)[C@H](O)[C@@H]1O [ONC0001768, r1479] | 81.29% | –
CNCC(O)c1ccc(O)cc1 (stereo not drawn) [ONC0005413, oxedrine] | 69.09% | –
NC(=O)C[C@H](N)C(=O)O [ONC0002130, lasparagine] | 76.47% | –
CC(C)N[C@H]1CCn2c(=O)[nH]c3cccc(c32)[C@@H]1O [ONC0003872, zilpaterol] | 87.84% | –
O=C(O)c1ccc[n+]([O-])c1 [ONC0005291, oxiniacic acid] | 104% | –
C=Cc1c(C)c2cc3nc(c(CC(=O)O)c4[nH]c(cc5nc(cc1[nH]2)C(C)=C5CC)c(C)c4C(=O)O)C(CCC(=O)O)C3C (stereo not drawn) [ONC0000409, chlorophyllin chlorin e6] | 49.9% | –
C[C@H]1OC(O)[C@H](O)[C@H](O)[C@H]1O (stereo partly drawn) [ONC0004779, l rhamnose monohydrate] | 103.9% | –
O=C(O)Cc1ccc(CCNS(=O)(=O)c2ccc(Cl)cc2)cc1 [ONC0002194, daltroban] | 74.66% | –
